Assay outcomes: PubChem BioAssay, several laboratories
CendR NRP1 mod: modulators of CendR peptide binding to NRP-1, primary screen, biochemical, fluorescence polarization, uHTS; 360,000 compounds, 0.85% hits; FAM-RPARPAR peptide binding to NRP-1; inhibition, % at 25 µM;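 active = inhibition or corrected inhibition above about 18%, plus a signal ratio from 0.5 to 1.5, limit read from the data, passing the limit was not always enough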
PHOSPHO1 inh: PubChem AID 1565. Phosphoethanolamine/phosphocholine phosphatase (Homo sapiens), Q8TCT1. recombinant PHOSPHO1, absorbance phosphatase assay. inhibition, % at 13.3 µM. 290,000 compounds, 1.1% hits; in the data active = inhibition above about 60%
Rpn11 block: Rpn11 (PSMD14) deubiquitinase inhibitors, primary screen, biochemical, fluorescence polarization, uHTS. human 26S proteasome, Ub4-pepOG fluorescence polarization; 20S core pre-blocked with epoxomicin. 360,000 compounds, 0.59% hits. 26S proteasome non-ATPase regulatory subunit 14 (Homo sapiens), O00487. inhibition, % at 20 µM;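 active = inhibition at 20 µM, scaled to each plate's controls, above about 33%, limit read from the data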
TPT1 inhibitor: Candida albicans TPT1 enzyme inhibitors, primary screen, biochemical, fluorescence polarization. tRNA 2'-phosphotransferase TPT1 (Candida albicans SC5314). recombinant caTPT1, FP RNA substrate dephosphorylation. inhibition, % at 5 µM. 300,000 compounds, 0.81% hits. AID 1962, 2009;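 active = inhibition above the mean of all tested compounds plus 3 SD, set per screening campaign, cut at about 24% in these data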;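 note: plate controls were DMSO alone for no effect and ferristatin control at 100 nM for full effect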
HNF4A DNA FP: change in binding of human HNF4A to DNA, primary screen, biochemical, fluorescence polarization, FITC-DNA. Hepatocyte nuclear factor 4-alpha (Homo sapiens), P41235. 1 h. activity change, % at 10 µM. 360,000 compounds, 0.3% hits; in the data active = activity change above about 30%, passing the limit was not always enough
CTSL1 counter: Fasciola hepatica cathepsin L1 inhibitors, primary screen, counter-screen for PFM18AAP inhibitor project, biochemical, QFRET, fluorogenic peptide substrate; recombinant F. hepatica cathepsin L1, Z-Leu-Arg-MCA fluorescence; inhibition, % at 5.96 µM; 300,000 compounds, 0.49% hits; AID 1906, 2009;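 active = inhibition above the mean of all tested compounds plus 3 SD, set per screening campaign, cut at about 17% in these data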;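 note: 0% = plate median of test compound wells and 100% = 1 µM Z-Phe-Ala-diazomethylketone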
An asterisk follows results filed as active; x = no result shown. Rows were chosen to be rich in hits. Some 3.3% of all compounds tested hit in one or more screens of this group.

SMILES | CendR NRP1 mod | PHOSPHO1 inh | Rpn11 block | TPT1 inhibitor | HNF4A DNA FP | CTSL1 counter
CCn1c(COc2ccc(Cl)cc2)nnc1SCC(=O)Nc1ccc2c(c1)OCO2 | 17 | 60* | -6 | -4 | -3 | 1
CC(C)OC(=O)c1nn2c(C(F)(F)F)cc(-c3ccco3)nc2c1Cl | -69 | -1 | x | 5 | 65* | 2
COc1ccc(Oc2nc(C)cc(C)c2S(=O)(=O)c2ccc(C)cc2)cc1 | -1 | 4 | 5 | 2 | -7 | -2
CC1Cc2ccccc2N1C(=O)CSc1nnnn1C(C)C (centres undefined) | -4 | 62* | 3 | 1 | 2 | 2
COC(=O)Cn1nc(-c2ccccc2)c2ccccc21 | 2 | -3 | -3 | 0 | 1 | 0
COCCn1c(SCC(=O)Nc2nnc(C)s2)nnc1-c1c[nH]c2ccccc12 | -2 | 13 | -1 | -1 | 3 | -1
COCCCNC(=S)N1CCN(Cc2ccc3c(c2)OCO3)CC1 | 21* | 5 | 2 | 1 | 4 | -6
CC1(C)CC(=O)C=C(c2cccnc2)C1 | -2 | x | 0 | -1 | 5 | 1
CCn1c(SC(C)C(=O)Nc2nccs2)nnc1-c1ccncc1 (centres undefined) | 24* | 25 | 1 | -3 | 0 | -1
C=CCNc1nc2c(c(=O)[nH]c(=O)n2C)n1CC(O)COc1ccc2ccccc2c1 (centres undefined) | -17 | 29 | -3 | x | 1 | x
Cn1nc2c(c1C(=O)N1CCCC(C(=O)c3cc(F)ccc3F)C1)CCCC2 (centres undefined) | 53* | 32 | 2 | 0 | -3 | 3
O=C(NCCSCc1ccc(Cl)cc1)c1cccs1 | 7 | 25 | 3 | 0 | 0 | 0
Cc1ccc(/C=N/n2c(-c3ccncc3)n[nH]c2=S)cc1 | -5 | 91* | -1 | x | 2 | x
CC1(C)C[C@H](O)[C@]2(CO)[C@H](O)C[C@]3(C)C(=CCC4[C@@]5(C)CC[C@H](O)C(C)(C)C5CC[C@]43C)[C@@H]2C1 (some centres undefined) | -3 | x | 4 | x | -4 | x
CCOc1cc(/C=C2/C(=N)N3C(=NC2=O)SN=C3S(=O)(=O)C(C)C)ccc1OC(=O)c1ccco1 | -166 | 49 | x | 15 | 39* | -5
O=C(NC(=S)NCc1ccccc1)c1ccc(Br)cc1 | 2 | x | 0 | 0 | -1 | -1
Cc1ccsc1/C=N/N=C/c1sccc1C | 10 | -13 | 1 | -4 | -4 | 5
CC(OC(=O)c1ccco1)C(=O)Nc1nc(-c2ccccc2)cs1 (centres undefined) | 30* | x | 2 | x | -2 | x
Nc1c(C(=O)O)sc2nc(-c3ccccc3)cc(-c3ccc(Cl)cc3)c12 | -21 | 40 | 14 | 0 | 7 | 4
NC(=S)N/N=C/c1cccc(/C=N/NC(N)=S)c1 | 3 | 45 | 1 | -2 | 0 | 18*
COCc1cc(C)nc2sc(C(=O)Nc3nccs3)c(N)c12 | 1 | 83* | 1 | -1 | 0 | 2
Cc1ccc(NC(=S)NNC(=O)Cn2nc([N+](=O)[O-])cc2C)cc1 | 9 | 96* | -2 | 0 | -3 | 5
O=c1[nH]c(Nc2ccccc2)cc2cc(Br)ccc12 | -16 | x | 8 | 10 | 1 | 61*
Nc1cc(=O)[nH]c(SCCSc2cc(Cl)ccc2Cl)n1 | 18 | 33 | 14 | 1 | 0 | 7
O=C(NCc1ccccc1)C(c1cccnc1)N(C(=O)c1ccccn1)c1ccccc1F (centres undefined) | 26* | 20 | 0 | 1 | 1 | 6
COC(=O)c1ccc(CSc2ncnc3c2nnn3-c2ccc(OC)cc2)o1 | -3 | 0 | 23 | -1 | 13 | -1
O=C(NCC(=O)N1CCC(Cc2ccccc2)CC1)c1ccccc1F | 32* | x | -5 | x | -3 | x
CC(=O)c1ccc(OCc2cc(C(=O)NC(C)c3cnn(C)c3)no2)cc1 (centres undefined) | -2 | 62* | -3 | 2 | 3 | -1
COc1ccccc1NC(=O)CCc1nc(-c2ccccc2F)no1 | -13 | 47 | -3 | 2 | -1 | -1
COc1ccc(C(=O)c2ccc(OC)c3cccc(O)c23)cc1OC | 5 | 83* | 2 | -3 | -2 | 1
